For 19 compounds, Potency, viability change, negative = cytotoxic and activity change, negative = cytotoxicity results are on record in PubChem BioAssay (Tox21).

Structures are written as SMILES. Inconclusive results are not listed. A number with no mark means an inactive call. The source made the active and inactive calls. Calls follow the shape of the dose curve; as a rule, active = well fitted cell-killing curve with a large enough effect in the repeat runs; inconclusive = weak or mixed curves, or effect the other way; inactive = flat fitted curve, though single readings scatter.

Assay [1] is described as follows: cAMP Responsive Elements (CRE) small molecule antagonists, cell-based qHTS assay: qHTS cell viability counter screen (AID 2060913). Also: nearly all actives have a fitted effect of over 40% in size. The following applies: CRE-bla HEK293T viability, CellTiter-Glo luminescence, 5 h; series mostly up to 92.4 µM. The essentials:
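HEK293T CRE-bla, 2,000 cells/well, 18 h preincubation; cpd in DMSO + NKH477 0.25 uM final, 3 h 37 C/5% CO2; LiveBLAzer 2 h RT, then CellTiter-Glo 30 min RT, luminescence.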

Assay [2] in a line: cAMP Responsive Elements (CRE) small molecule agonists, cell-based qHTS assay: qHTS cell viability counter screen (AID 2060914). Also: nearly all actives have a fitted effect of over 50% in size. The following applies: CRE-bla HEK293T viability, CellTiter-Glo luminescence, 5 h; series mostly up to 92.4 µM. The essentials:
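In the same wells as the reporter read, viability of CRE-bla HEK 293T cells was quantified by CellTiter-Glo luminescence after a 3 h compound exposure.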
Background: In qHTS, concentration-response curves come from the screen itself.
% is scaled to controls: 0 for no effect and ±100 for the full control effect.

As for `COC(=O)CCS`, the Potency entry in assay [1] and in assay [2] was “inactive” in each case.

In the case of `CCc1ccc(CCOc2ccc(CC3SC(=O)NC3=O)cc2)nc1` (stereo not drawn), the Potency entry in assay [1] and in assay [2] was “inactive” in each case.

For `Cc1cn([C@H]2C[C@H](F)[C@@H](CO)O2)c(=O)[nH]c1=O`, the Potency result in assay [1] and in assay [2] was “inactive” each time.

For the compound `CCCCNS(=O)(=O)c1ccccc1`, the Potency result in assay [1] and in assay [2] was “inactive” throughout.

Take `CC1=NC(C)OC1C` (stereo not drawn): the Potency result in assay [1] and in assay [2] was “inactive” in each case.

On to `Clc1ccc2nsnc2c1NC1=NCCN1`, for which the Potency result in assay [1] and in assay [2] was “inactive” throughout.

As for `Cc1ccc2c(c1)c1c3n2CCNC3CCC1` (stereo not drawn), the Potency entry in assay [1] and in assay [2] was “inactive” each time.

As to `C=C(C)C(=O)OCCCCCCCCCCCCCCCCCC`, the viability change, negative = cytotoxic in assay [1] is 12.4% [at 18.9 µM]. The activity change, negative = cytotoxicity in assay [2] was 2.15% [at 18.9 µM].

Take `S=C([S-])NCCNC(=S)[S-].S=C([S-])NCCNC(=S)[S-].[Mn+2].[Zn+2]`: the Potency result in assay [1] and in assay [2] was “inactive” in each case.

Consider `Nc1nc(N)nc(-c2ccccc2)n1`, for which the Potency entry in assay [1] and in assay [2] was “inactive” each time.

In the case of `CC(=C(CCOC(=O)C(C)C)SSC(CCOC(=O)C(C)C)=C(C)N(C=O)Cc1cnc(C)nc1N)N(C=O)Cc1cnc(C)nc1N`, the Potency result in assay [1] and in assay [2] was “inactive” each time.

For the compound `CCCCC(CC)COC(C)=O` (stereo not drawn), the Potency entry in assay [1] and in assay [2] was “inactive” each time.

With `CC(C)=CC=O`, the Potency entry in assay [1] and in assay [2] was “inactive” in each case.

`CC(C)(c1ccccc1)c1ccc(Nc2ccc(C(C)(C)c3ccccc3)cc2)cc1`: the Potency entry in assay [1] and in assay [2] was “inactive” in each case.

Consider `C=C(C)C(=O)OC(C)C`, for which the Potency entry in assay [1] and in assay [2] was “inactive” in each case.

Consider `C=C(C)C(=O)OCCC(F)(F)C(F)(F)C(F)(F)C(F)(F)C(F)(F)C(F)(F)F`, for which the Potency result in assay [1] and in assay [2] was “inactive” each time.

As for `CC/C=C\CCOC(=O)CC`, the Potency result in assay [1] and in assay [2] was “inactive” each time.

Turning to `CCCC1CCCC(=O)O1` (stereo not drawn), the Potency result in assay [1] and in assay [2] was “inactive” in each case.

For `c1cnc2c(n1)CCCC2`, the Potency entry in assay [1] and in assay [2] was “inactive” throughout.
